Only a selection was taken, and the strongest signals are over-represented in it overall.
Columns and labels:
Experiment in all cases: glycan array binding signal (z-score within array); higher = stronger binding
Conditions in all cases: glycan notation: IUPAC condensed, linker removed
[1] = target: GalNAc(b1-4)Gal(b1-4)Glc
Procedure, shortened: (§1)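 Glycan array binding is given as a within-array Z-score, which can be read as non-binding when negative. The arrays, 3228 of them, came from the Consortium for Functional Glycomics database and were retained only where the protein sequence was available. Z-scores were averaged across arrays of the same protein sequence at different concentrations or buffers and across linkers.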

[2] = target: GalNAc(b1-4)GlcNAc
Procedure, shortened: as §1

[3] = target: Glc(a1-6)Glc(a1-6)Glc(a1-6)Glc
Procedure, shortened: as §1

[4] = target: GlcNAc(b1-2)Gal(b1-3)GalNAc
Procedure, shortened: as §1

[5] = target: GlcNAc(b1-3)Gal(b1-4)GlcNAc(b1-3)Gal(b1-4)GlcNAc(b1-3)Gal(b1-4)GlcNAc(b1-2)Man(a1-3)[GlcNAc(b1-3)Gal(b1-4)GlcNAc(b1-3)Gal(b1-4)GlcNAc(b1-3)Gal(b1-4)GlcNAc(b1-2)Man(a1-6)]Man(b1-4)GlcNAc(b1-4)[Fuc(a1-6)]GlcNAc
Procedure, shortened: as §1

[6] = target: GlcNAc(b1-3)Gal(b1-4)GlcNAc(b1-3)Gal(b1-4)GlcNAc(b1-3)Gal(b1-4)GlcNAc(b1-2)[GlcNAc(b1-3)Gal(b1-4)GlcNAc(b1-3)Gal(b1-4)GlcNAc(b1-3)Gal(b1-4)GlcNAc(b1-6)]Man(a1-6)[GlcNAc(b1-3)Gal(b1-4)GlcNAc(b1-3)Gal(b1-4)GlcNAc(b1-3)Gal(b1-4)GlcNAc(b1-2)Man(a1-3)]Man(b1-4)GlcNAc(b1-4)[Fuc(a1-6)]GlcNAc
Procedure, shortened: as §1

[7] = target: GlcNAc(b1-3)Gal(b1-4)GlcNAc(b1-3)Gal(b1-4)GlcNAc(b1-3)Gal(b1-4)GlcNAc(b1-3)Gal(b1-4)GlcNAc(b1-2)[GlcNAc(b1-3)Gal(b1-4)GlcNAc(b1-3)Gal(b1-4)GlcNAc(b1-3)Gal(b1-4)GlcNAc(b1-3)Gal(b1-4)GlcNAc(b1-6)]Man(a1-6)[GlcNAc(b1-3)Gal(b1-4)GlcNAc(b1-3)Gal(b1-4)GlcNAc(b1-3)Gal(b1-4)GlcNAc(b1-3)Gal(b1-4)GlcNAc(b1-2)Man(a1-3)]Man(b1-4)GlcNAc(b1-4)[Fuc(a1-6)]GlcNAc
Procedure, shortened: as §1

[8] = target: GlcNAc(b1-3)GalNAc
Procedure, shortened: as §1

[9] = target: GlcNAc(b1-3)Man
Procedure, shortened: as §1

[10] = target: GlcNAc(b1-3)[GlcNAc(b1-6)]GalNAc
Procedure, shortened: as §1

[11] = target: GlcNAc(b1-4)GlcNAc(b1-4)GlcNAc(b1-4)GlcNAc(b1-4)GlcNAc(b1-4)GlcNAc
Procedure, shortened: as §1

[12] = target: Kdn(a2-3)Gal(b1-3)GlcNAc
Procedure, shortened: as §1

[13] = target: Man(a1-2)Man(a1-3)Man
Procedure, shortened: as §1

[14] = target: Neu5Ac(a2-3)Gal(b1-4)GlcNAc(b1-2)Man(a1-3)[Neu5Ac(a2-3)Gal(b1-4)GlcNAc(b1-2)Man(a1-6)]Man(b1-4)GlcNAc(b1-4)GlcNAc
Procedure, shortened: as §1

[15] = target: Neu5Ac(a2-3)Gal(b1-4)GlcNAc(b1-3)Gal(b1-3)GlcNAc
Procedure, shortened: as §1

[16] = target: Neu5Ac(a2-3)Gal(b1-4)GlcNAc(b1-3)Gal(b1-4)GlcNAc
Procedure, shortened: as §1

[17] = target: Neu5Ac(a2-3)Gal(b1-4)GlcNAc(b1-3)GalNAc
Procedure, shortened: as §1

[18] = target: Neu5Ac(a2-3)Gal(b1-4)[Fuc(a1-3)]GlcNAc(b1-6)[Gal(b1-3)]GalNAc
Procedure, shortened: as §1

[19] = target: Neu5Ac(a2-3)[GalNAc(b1-4)]Gal(b1-4)GlcNAc(b1-3)GalNAc
Procedure, shortened: as §1

[20] = target: Neu5Ac(a2-6)Gal(b1-3)GlcNAc(b1-3)[Gal(b1-4)GlcNAc(b1-6)]Gal(b1-4)Glc
Procedure, shortened: as §1

[21] = target: Neu5Ac(a2-6)Gal(b1-4)GlcNAc(b1-3)Gal(b1-4)GlcNAc(b1-3)Gal(b1-4)GlcNAc
Procedure, shortened: as §1

[22] = target: Neu5Ac(a2-6)Gal(b1-4)GlcNAc(b1-3)Gal(b1-4)GlcNAc(b1-3)Gal(b1-4)GlcNAc(b1-2)Man(a1-3)[Neu5Ac(a2-6)Gal(b1-4)GlcNAc(b1-3)Gal(b1-4)GlcNAc(b1-3)Gal(b1-4)GlcNAc(b1-2)Man(a1-6)]GalNAc
Procedure, shortened: as §1

[23] = target: Neu5Ac(a2-6)Gal(b1-4)GlcNAc(b1-3)Gal(b1-4)GlcNAc(b1-3)[Neu5Ac(a2-6)Gal(b1-4)GlcNAc(b1-3)Gal(b1-4)GlcNAc(b1-6)]GalNAc
Procedure, shortened: as §1

[24] = target: Neu5Ac(a2-6)Gal(b1-4)GlcNAc(b1-6)[Gal(b1-3)GlcNAc(b1-3)]Gal(b1-4)Glc
Procedure, shortened: as §1

[25] = target: Neu5Ac(a2-6)GalNAc(b1-4)GlcNAc
Procedure, shortened: as §1

[26] = target: Neu5Ac(a2-8)Neu5Ac(a2-3)Gal(b1-4)GlcNAc
Procedure, shortened: as §1

[27] = target: Neu5Ac(a2-8)Neu5Ac(a2-8)Neu5Ac
Procedure, shortened: as §1

[28] = target: Neu5Gc(a2-3)Gal(b1-4)GlcNAc(b1-3)Gal(b1-4)GlcNAc(b1-2)Man(a1-3)[Neu5Gc(a2-3)Gal(b1-4)GlcNAc(b1-3)Gal(b1-4)GlcNAc(b1-2)Man(a1-6)]Man(b1-4)GlcNAc(b1-4)GlcNAc
Procedure, shortened: as §1

B1: PkBDPgamma (Plasmodium knowlesi) (protein)
chain: SAINQIFLQNNVMDKCNDKRKRGERDWDCPTEKDVCIPDRRYQLCMMEITNLVDTDTHFHSDIIFRKSYSRRRLIYDVGGRGDLLLKKYNNVYSEDLCKDIKWSLQDFGDIIMGTDMEGIGYSLVVQNNLRSIFGTGTSAELDRKKWWNDHKKDIWKAMILSVKEKNRYSAWNCKEDVQIKVEPQIYRWIREWGRDYMSEFREQRRKLNEKCEDKLYYSTMLICTLPPCNNACKSYDEWITGKKKQWDVLSTKFSSVKKAQKIETENIARAYDILKQELNGFNEVTFENEINKRDKLYNYFCVCIVQEARKNTQENVKNVGSGVESKAPSSNPINEAVKSSSGEGKVQEDSAHRSVNEGEGKSSTNEADPGSQPGAAASGGGSGGGTGGGVDLAPQMLRELQETNAALQDVRELLRQQVKEITFLKNTVMECDACGGPLDRNLPPLAPLGPTGGWSHPQFEK
Q: How did the “glycan array binding signal (z-score)” value [1] turn out when B1 was run?
A: The value was -0.243.

Q: What about the “glycan array binding signal (z-score)” value [2] of the same binder?
A: The value was -0.002.

Q: What about the “glycan array binding signal (z-score)” value [3] of the same binder?
A: The value was 0.897.

Q: And the “glycan array binding signal (z-score)” value [4]?
A: The value was -0.401.

Q: What about the “glycan array binding signal (z-score)” value [5] of the same binder?
A: The value was 0.128.

Q: What about the “glycan array binding signal (z-score)” value [6] of the same binder?
A: The value was -0.196.

Q: What about the “glycan array binding signal (z-score)” value [7] of the same binder?
A: The value was 2.27.

Q: And the “glycan array binding signal (z-score)” value [8]?
A: Its value is -0.356.

Q: What about the “glycan array binding signal (z-score)” value [9] of the same binder?
A: The value was -0.084.

Q: What about the “glycan array binding signal (z-score)” value [10] of the same binder?
A: Its value is -0.331.

Q: And the “glycan array binding signal (z-score)” value [11]?
A: The value was -0.371.

Q: And the “glycan array binding signal (z-score)” value [12]?
A: The value was -0.196.

Q: What about the “glycan array binding signal (z-score)” value [13] of the same binder?
A: The value was -0.276.

Q: What about the “glycan array binding signal (z-score)” value [14] of the same binder?
A: Its value is 0.46.

Q: What about the “glycan array binding signal (z-score)” value [15] of the same binder?
A: Its value is -0.241.

Q: And the “glycan array binding signal (z-score)” value [16]?
A: The value was 0.522.

Q: And the “glycan array binding signal (z-score)” value [17]?
A: Its value is -0.073.

Q: And the “glycan array binding signal (z-score)” value [18]?
A: The value was 0.362.

Q: And the “glycan array binding signal (z-score)” value [19]?
A: Its value is -0.323.

Q: What about the “glycan array binding signal (z-score)” value [20] of the same binder?
A: The value was -0.324.

Q: What about the “glycan array binding signal (z-score)” value [21] of the same binder?
A: The value was 0.015.

Q: What about the “glycan array binding signal (z-score)” value [22] of the same binder?
A: The value was 0.405.

Q: What about the “glycan array binding signal (z-score)” value [23] of the same binder?
A: The value was 0.922.

Q: What about the “glycan array binding signal (z-score)” value [24] of the same binder?
A: Its value is 1.24.

Q: And the “glycan array binding signal (z-score)” value [25]?
A: The value was -0.045.

Q: What about the “glycan array binding signal (z-score)” value [26] of the same binder?
A: The value was 0.25.

Q: And the “glycan array binding signal (z-score)” value [27]?
A: Its value is -0.324.

Q: What about the “glycan array binding signal (z-score)” value [28] of the same binder?
A: The value was 20.7.

Reference: the supplement of paper PMC8728848
